# Assays:
# Experiment in all cases: DAPPL (digital affinity profiling via proximity ligation, sequencing); 10 mM Tris-HCl pH 7.5, 50 mM NaCl, 1 mM DTT, 4% glycerol, room temperature, 30 min; GST-TFs on glutathione beads, 16-mer random dsDNA library, 0.1% formaldehyde crosslink after washing; high values mean tight binding
# FLI1 = biological target: T1, FLI1 (Homo sapiens, UniProt Q01543 1-452); conditions: protein: recombinant; tags: N-terminal GST; dsDNA, one strand shown
# T1 sequence: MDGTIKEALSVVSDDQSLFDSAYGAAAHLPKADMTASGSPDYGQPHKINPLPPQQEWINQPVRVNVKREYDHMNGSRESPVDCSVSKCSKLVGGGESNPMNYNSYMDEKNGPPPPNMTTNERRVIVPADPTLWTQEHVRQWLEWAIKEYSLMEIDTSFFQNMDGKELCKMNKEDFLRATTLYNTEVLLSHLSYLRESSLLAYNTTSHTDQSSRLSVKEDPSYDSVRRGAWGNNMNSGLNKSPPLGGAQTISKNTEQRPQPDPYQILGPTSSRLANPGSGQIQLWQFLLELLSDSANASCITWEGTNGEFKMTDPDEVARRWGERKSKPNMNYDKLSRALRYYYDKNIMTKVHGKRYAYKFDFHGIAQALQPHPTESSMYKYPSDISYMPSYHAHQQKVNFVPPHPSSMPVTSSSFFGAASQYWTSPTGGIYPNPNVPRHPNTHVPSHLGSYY
# Outline: (§1)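 Pools of DNA-barcoded human transcription factors, expressed in yeast as GST fusions on glutathione beads and combined with a tag-only sample, were incubated with 200 nmole of a 16-mer random double-stranded DNA library. Incubation took 30 min at room temperature in Tris/NaCl/DTT/glycerol buffer and was followed by washing, 0.1% formaldehyde crosslinking, proximity ligation (BsaI/T4 ligase, 1 h, 37 °C), PCR amplification and sequencing on an Illumina NextSeq500. Binding signal is the ratio of a hexamer's read frequency for a factor to its frequency for the tag-only sample.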
# ELK1 = biological target: T2, ELK1 (Homo sapiens, UniProt P19419 1-428); conditions: protein: recombinant; tags: N-terminal GST; dsDNA, one strand shown
# T2 sequence: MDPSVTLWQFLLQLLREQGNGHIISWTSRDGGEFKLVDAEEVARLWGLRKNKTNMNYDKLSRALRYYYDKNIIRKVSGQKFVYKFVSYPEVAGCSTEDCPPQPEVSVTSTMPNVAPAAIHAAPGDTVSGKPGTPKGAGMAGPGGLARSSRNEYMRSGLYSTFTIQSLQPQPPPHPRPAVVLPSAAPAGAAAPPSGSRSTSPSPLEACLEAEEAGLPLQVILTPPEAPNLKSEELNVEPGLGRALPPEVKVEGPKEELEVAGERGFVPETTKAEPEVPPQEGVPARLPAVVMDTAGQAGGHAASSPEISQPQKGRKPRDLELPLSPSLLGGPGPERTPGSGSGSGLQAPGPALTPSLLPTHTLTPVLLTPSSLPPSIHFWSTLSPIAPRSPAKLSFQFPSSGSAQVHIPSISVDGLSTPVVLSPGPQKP
# Outline: as §1
# GABPA = biological target: T3, GABPA (Homo sapiens, UniProt Q06546 1-454); conditions: protein: recombinant; tags: N-terminal GST; dsDNA, one strand shown
# T3 sequence: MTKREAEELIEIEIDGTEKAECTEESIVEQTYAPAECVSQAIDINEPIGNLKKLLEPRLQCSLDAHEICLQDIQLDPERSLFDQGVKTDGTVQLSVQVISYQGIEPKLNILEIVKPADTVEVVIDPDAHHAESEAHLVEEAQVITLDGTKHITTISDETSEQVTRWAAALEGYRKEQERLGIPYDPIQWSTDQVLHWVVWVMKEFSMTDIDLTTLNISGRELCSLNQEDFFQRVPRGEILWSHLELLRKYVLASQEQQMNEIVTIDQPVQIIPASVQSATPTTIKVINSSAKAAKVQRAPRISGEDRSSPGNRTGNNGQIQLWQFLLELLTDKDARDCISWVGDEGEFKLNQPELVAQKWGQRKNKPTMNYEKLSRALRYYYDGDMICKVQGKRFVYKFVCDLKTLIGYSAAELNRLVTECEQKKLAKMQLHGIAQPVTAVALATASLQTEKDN
# Outline: as §1
# ERG = biological target: T4, ERG (Homo sapiens, UniProt P11308 1-479); conditions: protein: recombinant; tags: N-terminal GST; dsDNA, one strand shown
# T4 sequence: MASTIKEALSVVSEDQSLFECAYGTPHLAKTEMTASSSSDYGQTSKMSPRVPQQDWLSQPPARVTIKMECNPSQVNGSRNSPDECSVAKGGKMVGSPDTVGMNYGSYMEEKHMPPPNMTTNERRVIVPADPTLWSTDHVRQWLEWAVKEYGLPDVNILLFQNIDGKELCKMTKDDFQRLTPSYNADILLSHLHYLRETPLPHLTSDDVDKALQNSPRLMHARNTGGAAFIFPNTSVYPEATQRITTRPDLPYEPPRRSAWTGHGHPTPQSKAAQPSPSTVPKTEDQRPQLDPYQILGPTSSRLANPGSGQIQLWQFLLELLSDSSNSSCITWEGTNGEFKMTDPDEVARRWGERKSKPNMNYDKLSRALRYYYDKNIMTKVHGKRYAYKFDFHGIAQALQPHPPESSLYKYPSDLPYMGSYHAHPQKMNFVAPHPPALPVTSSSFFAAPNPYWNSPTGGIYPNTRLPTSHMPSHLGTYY
# Outline: as §1
# ELF1 = ELF1 (Homo sapiens, UniProt P32519 1-619); conditions: protein: recombinant; tags: N-terminal GST; dsDNA, one strand shown
# Sequence of ELF1 (P32519 whole entry): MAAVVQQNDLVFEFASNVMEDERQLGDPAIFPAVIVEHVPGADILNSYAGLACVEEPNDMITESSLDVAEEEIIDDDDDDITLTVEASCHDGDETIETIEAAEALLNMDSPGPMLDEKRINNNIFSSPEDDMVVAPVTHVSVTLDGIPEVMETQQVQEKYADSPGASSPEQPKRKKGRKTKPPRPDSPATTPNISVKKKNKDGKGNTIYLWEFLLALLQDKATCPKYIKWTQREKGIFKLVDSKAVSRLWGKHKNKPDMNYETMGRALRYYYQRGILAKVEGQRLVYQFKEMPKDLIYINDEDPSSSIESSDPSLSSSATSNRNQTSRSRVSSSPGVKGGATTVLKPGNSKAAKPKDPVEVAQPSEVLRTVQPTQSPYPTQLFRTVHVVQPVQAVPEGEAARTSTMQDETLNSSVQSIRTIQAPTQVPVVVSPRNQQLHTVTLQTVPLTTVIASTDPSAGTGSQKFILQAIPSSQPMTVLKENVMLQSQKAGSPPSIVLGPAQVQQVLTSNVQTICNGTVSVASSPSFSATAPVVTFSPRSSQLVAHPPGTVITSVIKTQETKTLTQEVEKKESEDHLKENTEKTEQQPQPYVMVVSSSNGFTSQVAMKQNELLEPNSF
# Outline: as §1
# EHF = biological target: T5, EHF (Homo sapiens, UniProt Q9NZC4 1-300); conditions: protein: recombinant; tags: N-terminal GST; dsDNA, one strand shown
# T5 sequence: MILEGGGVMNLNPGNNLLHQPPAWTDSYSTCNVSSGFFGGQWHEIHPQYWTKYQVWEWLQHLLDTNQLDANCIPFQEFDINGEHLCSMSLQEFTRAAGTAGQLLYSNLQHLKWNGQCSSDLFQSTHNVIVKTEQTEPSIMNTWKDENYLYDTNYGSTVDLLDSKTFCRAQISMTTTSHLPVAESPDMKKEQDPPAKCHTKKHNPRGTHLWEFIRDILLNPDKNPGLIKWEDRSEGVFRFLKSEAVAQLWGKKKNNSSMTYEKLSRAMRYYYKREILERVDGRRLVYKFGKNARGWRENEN
# Outline: as §1
# SPI1 = SPI1 (Homo sapiens, UniProt P17947 1-270); conditions: protein: recombinant; tags: N-terminal GST; dsDNA, one strand shown
# Outline: as §1
# SPIB = SPIB (Homo sapiens, UniProt Q01892 1-262); conditions: protein: recombinant; tags: N-terminal GST; dsDNA, one strand shown
# Sequence of SPIB (Q01892 whole entry): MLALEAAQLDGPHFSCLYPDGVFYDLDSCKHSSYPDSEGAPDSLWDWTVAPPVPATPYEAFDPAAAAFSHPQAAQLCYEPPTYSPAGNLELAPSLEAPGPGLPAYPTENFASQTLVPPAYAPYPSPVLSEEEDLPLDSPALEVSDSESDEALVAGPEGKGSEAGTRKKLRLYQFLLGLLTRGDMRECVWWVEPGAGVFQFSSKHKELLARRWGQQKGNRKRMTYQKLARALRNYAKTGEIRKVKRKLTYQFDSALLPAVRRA
# Outline: as §1
# ELK3 = biological target: T6, ELK3 (Homo sapiens, UniProt P41970 1-407); conditions: protein: recombinant; tags: N-terminal GST; dsDNA, one strand shown
# T6 sequence: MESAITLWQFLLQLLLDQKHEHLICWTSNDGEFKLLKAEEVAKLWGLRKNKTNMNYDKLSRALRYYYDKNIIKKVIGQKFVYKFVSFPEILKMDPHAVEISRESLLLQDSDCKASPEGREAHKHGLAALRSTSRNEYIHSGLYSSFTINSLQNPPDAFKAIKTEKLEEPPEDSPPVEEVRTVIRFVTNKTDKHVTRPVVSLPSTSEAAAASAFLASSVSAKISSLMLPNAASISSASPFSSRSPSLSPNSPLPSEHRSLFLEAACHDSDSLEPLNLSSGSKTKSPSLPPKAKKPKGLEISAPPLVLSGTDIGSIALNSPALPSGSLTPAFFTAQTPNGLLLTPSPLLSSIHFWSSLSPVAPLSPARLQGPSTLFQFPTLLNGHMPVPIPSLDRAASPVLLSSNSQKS
# Outline: as §1
# FEV = biological target: T7, FEV (Homo sapiens, UniProt Q99581 1-238); conditions: protein: recombinant; tags: N-terminal GST; dsDNA, one strand shown
# T7 sequence: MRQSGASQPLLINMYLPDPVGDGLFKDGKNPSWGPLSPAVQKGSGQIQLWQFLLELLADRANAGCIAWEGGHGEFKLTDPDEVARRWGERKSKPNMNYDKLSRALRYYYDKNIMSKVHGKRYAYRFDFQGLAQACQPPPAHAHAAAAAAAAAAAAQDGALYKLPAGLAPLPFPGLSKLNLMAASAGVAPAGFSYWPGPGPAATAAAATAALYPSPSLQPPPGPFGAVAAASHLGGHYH
# Outline: as §1
# ETV5 = ETV5 (Homo sapiens, UniProt P41161 1-510); conditions: protein: recombinant; tags: N-terminal GST; dsDNA, one strand shown
# Sequence of ETV5 (P41161 whole entry): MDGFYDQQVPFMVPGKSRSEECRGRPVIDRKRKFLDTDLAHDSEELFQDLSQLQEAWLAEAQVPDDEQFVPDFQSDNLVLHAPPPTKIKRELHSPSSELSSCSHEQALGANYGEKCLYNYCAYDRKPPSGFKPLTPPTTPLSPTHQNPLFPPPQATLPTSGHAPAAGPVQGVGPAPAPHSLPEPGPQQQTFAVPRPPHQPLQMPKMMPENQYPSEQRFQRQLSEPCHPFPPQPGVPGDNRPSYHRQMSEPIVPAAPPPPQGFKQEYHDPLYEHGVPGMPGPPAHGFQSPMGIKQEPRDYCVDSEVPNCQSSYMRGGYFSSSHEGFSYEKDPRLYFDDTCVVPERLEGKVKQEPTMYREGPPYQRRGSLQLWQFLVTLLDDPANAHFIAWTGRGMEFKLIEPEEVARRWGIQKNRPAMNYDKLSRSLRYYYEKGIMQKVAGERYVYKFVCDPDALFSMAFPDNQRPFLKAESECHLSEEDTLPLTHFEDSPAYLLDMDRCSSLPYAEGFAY
# Outline: as §1
# HSF1 = HSF1 (Homo sapiens, UniProt Q00613 1-529); conditions: protein: recombinant; tags: N-terminal GST; chain copies: 3; dsDNA, one strand shown
# Sequence of HSF1 (Q00613 whole entry): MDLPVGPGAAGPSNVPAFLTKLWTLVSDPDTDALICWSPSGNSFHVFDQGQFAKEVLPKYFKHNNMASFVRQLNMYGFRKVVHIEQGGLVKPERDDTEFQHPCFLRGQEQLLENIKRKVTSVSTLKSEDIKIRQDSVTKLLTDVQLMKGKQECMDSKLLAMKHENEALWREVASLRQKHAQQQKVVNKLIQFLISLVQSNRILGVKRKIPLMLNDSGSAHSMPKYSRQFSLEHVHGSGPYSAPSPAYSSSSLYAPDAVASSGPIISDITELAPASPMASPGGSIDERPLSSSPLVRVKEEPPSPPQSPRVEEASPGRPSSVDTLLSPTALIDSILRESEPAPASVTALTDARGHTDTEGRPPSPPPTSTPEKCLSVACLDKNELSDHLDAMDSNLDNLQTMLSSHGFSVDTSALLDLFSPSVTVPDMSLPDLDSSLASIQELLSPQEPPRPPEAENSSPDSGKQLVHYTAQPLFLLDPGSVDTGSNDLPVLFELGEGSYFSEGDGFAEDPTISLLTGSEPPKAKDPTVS
# Outline: as §1
# SPIC = biological target: T8, SPIC (Homo sapiens, UniProt Q8N5J4 1-248); conditions: protein: recombinant; tags: N-terminal GST; dsDNA, one strand shown
# T8 sequence: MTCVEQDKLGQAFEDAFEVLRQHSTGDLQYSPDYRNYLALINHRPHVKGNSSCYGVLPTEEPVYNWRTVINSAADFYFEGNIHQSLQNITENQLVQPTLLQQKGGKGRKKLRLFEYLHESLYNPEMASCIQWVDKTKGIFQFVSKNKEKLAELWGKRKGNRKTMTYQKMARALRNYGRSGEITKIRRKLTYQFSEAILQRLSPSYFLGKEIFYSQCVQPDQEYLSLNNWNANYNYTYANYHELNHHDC
# Outline: as §1
# ELF4 = ELF4 (Homo sapiens, UniProt Q99607 1-663); conditions: protein: recombinant; tags: N-terminal GST; dsDNA, one strand shown
# Sequence of ELF4 (Q99607 whole entry): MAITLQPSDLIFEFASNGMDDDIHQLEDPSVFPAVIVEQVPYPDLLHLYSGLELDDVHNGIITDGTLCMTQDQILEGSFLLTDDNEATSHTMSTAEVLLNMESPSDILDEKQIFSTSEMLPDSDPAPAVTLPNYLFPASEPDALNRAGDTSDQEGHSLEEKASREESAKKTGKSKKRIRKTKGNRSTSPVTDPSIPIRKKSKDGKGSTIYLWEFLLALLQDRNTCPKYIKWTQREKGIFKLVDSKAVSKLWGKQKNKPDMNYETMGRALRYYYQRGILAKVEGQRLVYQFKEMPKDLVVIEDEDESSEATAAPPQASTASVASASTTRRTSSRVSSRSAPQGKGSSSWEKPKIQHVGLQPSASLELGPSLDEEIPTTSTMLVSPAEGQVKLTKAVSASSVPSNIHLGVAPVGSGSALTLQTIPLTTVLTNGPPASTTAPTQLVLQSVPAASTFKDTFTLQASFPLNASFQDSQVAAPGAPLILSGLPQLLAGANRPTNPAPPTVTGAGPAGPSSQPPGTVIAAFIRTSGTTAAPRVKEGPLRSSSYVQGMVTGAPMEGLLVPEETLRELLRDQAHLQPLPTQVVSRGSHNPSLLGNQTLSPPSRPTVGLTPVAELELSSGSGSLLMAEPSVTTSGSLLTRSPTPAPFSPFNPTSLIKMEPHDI
# Outline: as §1
# ELK4 = biological target: T9, ELK4 (Homo sapiens, UniProt P28324-2 1-405); conditions: protein: recombinant; tags: N-terminal GST; dsDNA, one strand shown
# T9 sequence: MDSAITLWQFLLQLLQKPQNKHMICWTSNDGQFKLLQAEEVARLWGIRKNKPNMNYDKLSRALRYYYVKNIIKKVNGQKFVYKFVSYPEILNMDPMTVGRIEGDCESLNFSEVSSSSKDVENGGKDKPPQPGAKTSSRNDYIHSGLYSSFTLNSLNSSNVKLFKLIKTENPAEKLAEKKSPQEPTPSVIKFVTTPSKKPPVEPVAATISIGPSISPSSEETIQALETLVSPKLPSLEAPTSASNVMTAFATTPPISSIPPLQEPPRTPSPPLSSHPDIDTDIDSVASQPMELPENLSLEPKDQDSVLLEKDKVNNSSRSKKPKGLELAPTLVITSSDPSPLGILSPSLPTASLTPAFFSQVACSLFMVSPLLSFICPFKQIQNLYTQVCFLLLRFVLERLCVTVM
# Outline: as §1
# ETV2 = biological target: T10, ETV2 (Homo sapiens, UniProt O00321 1-342); conditions: protein: recombinant; tags: N-terminal GST; dsDNA, one strand shown
# T10 sequence: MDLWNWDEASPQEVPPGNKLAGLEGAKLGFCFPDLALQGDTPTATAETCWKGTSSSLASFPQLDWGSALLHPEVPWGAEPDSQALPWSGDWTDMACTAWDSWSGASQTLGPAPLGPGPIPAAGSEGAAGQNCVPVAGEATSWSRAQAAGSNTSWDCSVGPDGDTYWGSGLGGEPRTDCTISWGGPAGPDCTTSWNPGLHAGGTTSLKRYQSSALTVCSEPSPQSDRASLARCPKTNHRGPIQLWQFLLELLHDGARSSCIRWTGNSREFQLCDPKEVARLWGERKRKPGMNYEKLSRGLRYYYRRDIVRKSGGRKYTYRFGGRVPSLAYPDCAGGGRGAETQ
# Outline: as §1
# ELF3 = biological target: T11, ELF3 (Homo sapiens, UniProt P78545 1-371); conditions: protein: recombinant; tags: N-terminal GST; dsDNA, one strand shown
# T11 sequence: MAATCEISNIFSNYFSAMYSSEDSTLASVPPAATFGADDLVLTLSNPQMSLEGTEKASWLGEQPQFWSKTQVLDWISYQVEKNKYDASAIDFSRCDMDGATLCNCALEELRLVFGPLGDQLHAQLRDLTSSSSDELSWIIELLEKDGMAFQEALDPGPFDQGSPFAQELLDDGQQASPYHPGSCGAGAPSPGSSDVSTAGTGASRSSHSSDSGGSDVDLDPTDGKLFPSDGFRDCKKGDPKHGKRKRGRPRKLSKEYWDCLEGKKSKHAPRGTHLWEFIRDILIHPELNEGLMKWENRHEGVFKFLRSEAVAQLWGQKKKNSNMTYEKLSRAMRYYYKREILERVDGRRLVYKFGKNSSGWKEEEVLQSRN
# Outline: as §1
# CRX = CRX (Homo sapiens, UniProt O43186 1-299); conditions: protein: recombinant; tags: N-terminal GST; dsDNA, one strand shown
# Sequence of CRX (O43186 whole entry): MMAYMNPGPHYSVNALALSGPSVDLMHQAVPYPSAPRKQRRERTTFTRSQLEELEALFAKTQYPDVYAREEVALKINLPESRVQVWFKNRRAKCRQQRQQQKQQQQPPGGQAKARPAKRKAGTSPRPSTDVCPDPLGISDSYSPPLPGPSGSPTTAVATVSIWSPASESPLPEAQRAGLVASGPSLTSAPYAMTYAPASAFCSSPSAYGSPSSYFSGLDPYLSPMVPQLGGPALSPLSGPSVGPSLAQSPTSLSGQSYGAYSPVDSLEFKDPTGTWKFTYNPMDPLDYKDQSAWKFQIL
# Outline: as §1
# ETV1 = ETV1 (Homo sapiens, UniProt P50549 1-477); conditions: protein: recombinant; tags: N-terminal GST; dsDNA, one strand shown
# Sequence of ETV1 (P50549 whole entry): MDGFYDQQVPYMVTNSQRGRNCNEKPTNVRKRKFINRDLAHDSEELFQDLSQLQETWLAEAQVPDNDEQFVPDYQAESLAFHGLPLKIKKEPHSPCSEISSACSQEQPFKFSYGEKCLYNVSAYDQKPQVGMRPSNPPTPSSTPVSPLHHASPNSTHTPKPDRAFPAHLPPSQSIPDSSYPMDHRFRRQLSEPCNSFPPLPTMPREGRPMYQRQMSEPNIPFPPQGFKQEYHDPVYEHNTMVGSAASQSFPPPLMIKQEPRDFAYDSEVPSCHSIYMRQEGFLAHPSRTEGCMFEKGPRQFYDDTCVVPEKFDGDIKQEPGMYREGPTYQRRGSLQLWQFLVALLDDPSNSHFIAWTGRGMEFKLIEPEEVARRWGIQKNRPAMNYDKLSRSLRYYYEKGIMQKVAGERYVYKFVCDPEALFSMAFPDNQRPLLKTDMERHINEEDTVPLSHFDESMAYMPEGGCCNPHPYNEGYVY
# Outline: as §1
sequence,measurement,setting,value
TCGACC,binding signal,FLI1,"1.28 fold enrichment (6-mer frequency, TF over GST control)"
same,binding signal,ELK1,"1.32 fold enrichment (6-mer frequency, TF over GST control)"
same,binding signal,GABPA,"1.4 fold enrichment (6-mer frequency, TF over GST control)"
same,binding signal,ERG,"1.27 fold enrichment (6-mer frequency, TF over GST control)"
same,binding signal,ELF1,"1.29 fold enrichment (6-mer frequency, TF over GST control)"
same,binding signal,EHF,"1.23 fold enrichment (6-mer frequency, TF over GST control)"
same,binding signal,SPI1,"1.29 fold enrichment (6-mer frequency, TF over GST control)"
same,binding signal,SPIB,"1.28 fold enrichment (6-mer frequency, TF over GST control)"
same,binding signal,ELK3,"1.35 fold enrichment (6-mer frequency, TF over GST control)"
same,binding signal,FEV,"1.32 fold enrichment (6-mer frequency, TF over GST control)"
same,binding signal,ETV5,"1.27 fold enrichment (6-mer frequency, TF over GST control)"
same,binding signal,HSF1,"1.23 fold enrichment (6-mer frequency, TF over GST control)"
same,binding signal,SPIC,"1.17 fold enrichment (6-mer frequency, TF over GST control)"
same,binding signal,ELF4,"1.39 fold enrichment (6-mer frequency, TF over GST control)"
same,binding signal,ELK4,"1.11 fold enrichment (6-mer frequency, TF over GST control)"
same,binding signal,ETV2,"1.35 fold enrichment (6-mer frequency, TF over GST control)"
same,binding signal,ELF3,"1.23 fold enrichment (6-mer frequency, TF over GST control)"
same,binding signal,CRX,"1.11 fold enrichment (6-mer frequency, TF over GST control)"
same,binding signal,ETV1,"1.25 fold enrichment (6-mer frequency, TF over GST control)"

# Source: PMC7862700, “An all-to-all approach to the identification of sequence-specific readers for epigenetic DNA modifications on cytosine”
